SIAE primary: inhibitors of human sialic acid acetylesterase SIAE | Q9HAT2 | SIAE FP-Rh probe binding, fluorescence polarization | inhibition, % at 9.66 µM | 0.69% of 370,000 active | AID 1053197;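 active = inhibition above a cutoff: mean of compounds within the control limits plus 3 SD of those, cut at about 17% in these data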;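 note: 0% = plate median of compound wells and 100% = probe without SIAE protein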
PME-1 primary: PME-1 (human) inhibition; 0.53% of 320,000 active; inhibition, % at 5.9 µM; AID 2130; recombinant PME-1, FP-Rh probe fluorescence polarization;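 active = inhibition above the campaign mean of all compounds plus 3 SD, cut at about 26% in these data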;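 note: competitive labeling of PME-1 active site by serine hydrolase directed probe; 0% = PME-1 with DMSO and 100% = wells lacking PME-1 enzyme; inhibitors block probe labeling so polarization falls and inhibition rises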
PRMT1 inh: inhibitors of human PRMT1; AID 652257; 1.3% of 370,000 active; recombinant PRMT1, activity-based probe fluorescence polarization; Q99873; inhibition, % at 2.79 µM;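 active = inhibition above about 21% made by adding two undisclosed values, limit read from the data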
Target sequence (Q99873 whole entry, looked up): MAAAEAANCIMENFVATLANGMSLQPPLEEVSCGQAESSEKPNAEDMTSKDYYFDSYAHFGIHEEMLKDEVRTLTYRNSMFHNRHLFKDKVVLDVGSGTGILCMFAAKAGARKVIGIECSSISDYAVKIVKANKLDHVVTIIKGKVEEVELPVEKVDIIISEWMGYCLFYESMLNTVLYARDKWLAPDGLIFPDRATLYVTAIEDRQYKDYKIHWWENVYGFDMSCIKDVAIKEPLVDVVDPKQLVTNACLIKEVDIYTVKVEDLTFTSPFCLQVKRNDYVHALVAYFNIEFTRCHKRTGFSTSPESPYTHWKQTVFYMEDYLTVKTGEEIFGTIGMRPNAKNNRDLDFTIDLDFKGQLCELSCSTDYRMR
Fam108B inh: Fam108B inhibition, counter-screen for RBBP9 inhibitors; recombinant Fam108B, FP-Rh probe fluorescence polarization; inhibition, % at 9.51 µM; 0.33% of 300,000 active; AID 1947;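 active = inhibition above the screen mean inhibition plus 3 SD, computed separately per campaign, cut at about 18% in these data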;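 note: inhibitors lower polarization as less probe binds the enzyme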
TCR CD3 inh: inhibitors of human TCR-CD3 interaction. TAMRA-labeled TCR probe fluorescence, biochemical. inhibition, % at 9.4 µM. 0.37% of 360,000 active; in the data active = inhibition above about 19%;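 note: recombinant mutant TCR 2C K166C tagged with TAMRA read by polarization; 0% = receptor in buffer alone and 100% = receptor with positive control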
PAD4 FP inh: blocks human protein arginine deiminase 4; inhibition, % at 6.36 µM; AID 485272; Q9UM07; 0.41% of 330,000 active; recombinant PAD4, RCA probe fluorescence polarization;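 active = percent inhibition above a cutoff equal to the mean of all tested compounds plus 3 SD, cut at about 15% in these data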;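 note: 0% = PAD4 with RCA probe and DMSO and 100% = probe without PAD4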
PAD4 FP conf: PAD4 (human) inhibition, confirmed. inhibition, % at 6.36 µM. AID 488796. 28% of 1,200 active. recombinant PAD4, RCA probe fluorescence polarization. shares compounds with PAD4 FP inh;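 active = mean inhibition across replicates above the hit cutoff set by the earlier primary screen, cut at about 15% in these data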;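 note: inhibitors block active-site labeling by the probe so polarization falls; 0% = PAD4 with probe and DMSO and 100% = probe without PAD4 enzyme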
An asterisk follows results filed as active; / = no result shown. Only some compounds are listed: those with a hit (about 2.6% of all), similar ones and a draw of the others.

SMILES	SIAE primary	PME-1 primary	PRMT1 inh	Fam108B inh	TCR CD3 inh	PAD4 FP inh	PAD4 FP conf
COc1cc(SC#N)ccc1N=Cc1c(C)[nH]n(-c2ccc(C)cc2C)c1=O	3	-2	13	1	10	22*	36*
CC(C)(C)OC(=O)NCCCCCc1nnc(SCc2cccc(F)c2)o1	-1	-2	-3	0	-1	-1	/
CN(C)c1ccc(N/C=C/C(=O)c2ccco2)cc1	11	1	21*	0	12	23*	-2
C=CCN1C(=O)[C@H](CC(=O)N2CCN(C(=O)C3CC3)CC2)[C@@]2(C(=O)OCC)CCCC=C12	2	/	-3	/	/	/	/
CCOC(=O)[C@@H](NC(=O)[C@@H]1CC=C[C@@H]2CCN(Cc3ccc(Cl)cc3)C(=O)[C@@H]21)C(C)C	5	/	-1	/	/	/	/
CN1CCN(S(=O)(=O)c2cccc(C(=O)Nc3sc4c(c3-c3nc5ccccc5[nH]3)CCCC4)c2)CC1	25*	10	1	14	-5	19*	2
O=C(COc1ccccc1)NC1=NCCS1	-3	3	0	4	5	-2	/
COc1ccc(CC(=O)N2CCN=C2SC)cc1	-3	-3	1	-2	-6	28*	4
O=[N+]([O-])c1ccccc1N/N=C/c1cccc(O)c1O	-15	3	-2	8	-5	1	/
COc1ccccc1/C=C1/C(=O)N(c2ccccc2)N=C1C	7	-4	4	1	-5	48*	-1
CCC(C)c1ccc(NC(=O)CSc2nnc(-c3cccc(C)c3)n2C)cc1 (stereo not given)	-1	/	-1	/	/	/	/
COc1ccc(-n2sc3ccc(F)cc3c2=O)cc1	12	6	87*	/	7	31*	30*
O=C(COC(=O)c1ccc([N+](=O)[O-])s1)c1ccc[nH]1	1	/	-6	/	1	25*	2
N#Cc1c(SCC(=O)Nc2nc3ccc(Br)cc3s2)sc2c(O)cc(=O)[nH]c12	-49	-9	19	-6	15	-20	/
COc1ccc(/C=N/OCC(=O)N=Nc2c(O)[nH]c3ccc(Br)cc23)cc1	0	-1	-2	2	8	0	/
CCN(CC)C(=O)CC[C@H]1CC[C@]2(CCCN(S(C)(=O)=O)C2)O1	2	/	1	/	/	/	/
COC(=O)[C@]12C[C@H](CC(=O)NCc3ccc(OC)c(OC)c3)C(=O)N(Cc3cccc4ccccc34)C1=C[C@H](C1CCCC1)O[C@@H]2C	-1	/	-4	/	/	/	/
Cc1[nH]c2ccccc2c1/C=N/Nc1nncn1N	9	4	6	-2	0	35*	7
CC(=O)N1CCN(c2ccc(N)cc2)CC1	9	1	18	/	-8	25*	1
COC(=O)C1CN(CC(C)C)CCS(=O)(=O)N1Cc1ccc(C(F)(F)F)cc1 (stereo not given)	15	/	2	/	/	/	/
O=C(CS)Nc1ccc2ccccc2c1	-5	-1	12	3	0	28*	9
Cc1onc(-c2ccccc2Cl)c1C(=O)NNC(=O)c1ccc(F)cc1	3	3	1	2	-1	0	/
CS(=O)(=O)c1ccc(C(=O)Nc2cccc(-c3nc4ccccc4[nH]3)c2)cc1	-25	-26	5	-8	3	28*	13
CCOC(=O)C1=C(C)N=c2s/c(=C\c3ccc(OCC(=O)O)cc3)c(=O)n2C1c1ccc(OC(C)C)cc1 (stereo not given)	-67	-12	30*	-7	7	18*	3
C/C(=N\NC(=O)C(=O)Nc1cccc(Cl)c1C)c1ccncc1	2	-2	0	5	3	25*	2
SMILES	SIAE primary	PME-1 primary	PRMT1 inh	Fam108B inh	TCR CD3 inh	PAD4 FP inh	PAD4 FP conf
Cc1cccc(-c2nnc(SCc3cccc4ccccc34)n2-c2ccc(Cl)cc2)c1	3	/	5	/	/	/	/
CCOc1ccc(-n2c(SCC(=O)Nc3ccccc3-c3ccccc3)nnc2-c2ccccc2)cc1	-2	/	-3	/	/	/	/
CCCCOc1cccc(C(=O)NCCc2ccccc2-c2ccccc2CCC(=O)NCc2ccccc2)c1	4	/	-1	/	/	/	/
COc1ccc(-c2cc(C(=O)N3CCCCCC3)c3ccccc3n2)c(OC)c1	-2	9	12	1	-3	16*	49*
COc1cc(C2C(C#N)=C(N)Oc3n[nH]c(-c4cccnc4)c32)ccc1OCC(N)=O (stereo not given)	4	4	-6	-1	3	21*	5
CN1CC=C2C(C#N)=C(N)C(C#N)(C#N)[C@H](c3ccoc3)[C@H]2C1	/	14	/	9	/	22*	-2
CN1CCC(=NNC(=O)CN(c2ccc([N+](=O)[O-])cc2)S(=O)(=O)c2ccccc2)CC1	5	-8	5	-1	-7	-2	/
CC(=O)N1CCN(C(=O)CN2C(=O)CC(C)(C)S(=O)(=O)c3ccccc32)CC1	1	/	7	/	/	/	/
COc1ccc(-n2c(COc3ccc(Cl)cc3)nnc2SCc2nc3ccccc3[nH]2)cc1	4	/	-5	/	/	/	/
O=C(Nc1cccc(Cl)c1)OC1CCC12CCC(c1ccccc1)CC2 (stereo not given)	-16	/	-6	/	/	/	/
O=C(/C=C/c1ccc(F)cc1)NC(=S)Nc1ccccc1O	-9	/	0	/	4	/	/
CCOc1ccc(-n2c(SCC(=O)Nc3cccc4ccccc34)nnc2-c2ccccc2)cc1	8	/	2	/	/	/	/
O=[N+]([O-])c1cc(-c2cnc3ccccc3n2)ccc1Cl	-7	0	2	0	-2	3	/
Cc1nn(-c2ccccc2)c2sc(C(=O)NC3CCCc4ccccc43)cc12 (stereo not given)	-4	/	0	/	/	/	/
CCOC(=O)CN(C(=O)COc1nc(-c2ccccc2)cc(C)c1C#N)c1ccccc1C	-2	5	-3	-5	8	20*	-8
COC(=O)[C@]12C[C@H](CC(=O)N3CCN(C(=O)c4ccco4)CC3)C(=O)N(Cc3ccc(Cl)cc3Cl)C1=C[C@H](C(C)C)O[C@@H]2C1CC1	6	/	0	/	/	/	/
COc1ccccc1/C=N/NC(=O)c1c(-c2ccccc2)noc1C	-1	-2	-6	0	-1	4	/
COc1ccccc1N1C(=O)CC(Nc2ccc(N3CCOCC3)cc2)C1=O (stereo not given)	14	1	22*	-2	-4	24*	2
COC(=O)[C@]12C[C@H](CC(=O)N3CCC(c4ccccc4)CC3)C(=O)N(Cc3ccc(Cl)cc3Cl)C1=C[C@H](C(C)C)O[C@@H]2C1CC1	-2	/	3	/	/	/	/
Cc1c(NC(=O)C(C)OC(=O)c2cc(-c3cccc4ccccc34)nc3ccccc23)c(=O)n(-c2ccccc2)n1C (stereo not given)	-15	12	1	4	9	19*	4
COc1cc(C=O)ccc1OCc1ccncc1	-7	-2	-1	1	-7	28*	-6
Cc1ccc2ccc(C(Nc3ccccn3)c3ccccc3)c(O)c2n1 (stereo not given)	2	1	7	0	3	-1	/
CCC(CN(C)C)Oc1cc(NCc2ccccc2)c2ncn(C(C)C)c2c1 (stereo not given)	/	/	/	/	/	38*	-9
CN(C)c1ccc(N/C=C/C(=O)c2ccc(F)cc2)cc1	/	7	/	-3	/	31*	-2
COc1cc(/C=C2\C(=O)N(c3ccc(NC(C)=O)cc3)N=C2c2ccccc2)ccc1O	14	-10	16	-1	-11	62*	5
CC(=O)c1ccc(N2Cc3ccccc3C2=NC(=O)c2cccs2)cc1	-6	-1	-2	-3	7	2	/
COc1ccc(C=NNc2ccc(S(=O)(=O)Nc3ccccc3C(=O)O)cc2[N+](=O)[O-])c(OC)c1	/	/	/	/	/	3	/

Bioassay records from PubChem BioAssay.
